Records with an inconclusive call do not appear. The list shows a part of the results. The source made the active and inactive calls. Unless noted, calls follow the shape of the dose curve; as a rule, active = well fitted curve in the direction sought with a large enough effect; inconclusive = small, poorly fitted or top-dose-only effect, or another doubt; inactive = no such curve, though single readings can be large; an effect the other way counts as inactive or inconclusive.
Experiments:
[1] = Cellular Toxicity (caspase-3) Jurkat (AID 655); details: Jurkat caspase-3 activation, luminescence, DMSO = 0%, tamoxifen = 100%; at 92.2 µM (top of the series);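 also: cells exposed to compound for 16 h at 37 °C before reading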
In short: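 Luminescent Caspase-Glo 3/7 read-out (20 min, room temperature) after 16 h compound treatment at 37 C of 5000 Jurkat cells per well. AC50 derived by Hill-equation fitting, scaled between DMSO basal and 100 uM tamoxifen stimulation.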

[2] = Cellular Toxicity (caspase-3) HUV-EC-C (AID 656)
In short: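 Luminescent Caspase-Glo 3/7 readout after 16 h, 37 °C compound exposure of HUV-EC-C endothelial cells, 1000 per well, complete medium. AC50 derived by Hill fitting, with DMSO as baseline and 100 uM tamoxifen as full activation.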

[3] = Cellular Toxicity (caspase-3) SHSY5Y (AID 657)
In short: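 Luminescent Caspase-Glo 3/7 read-out, 1 hr room temperature, follows 16 hours of compound treatment of SH-SY5Y cells at 37 °C. Normalization: DMSO basal, 10 uM staurosporine as 100%; AC50 values from Hill-equation concentration-response fits.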

[4] = Cellular Toxicity (caspase-3) MRC-5 (AID 659);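 also: 0% = DMSO basal and 100% = 10 µM staurosporine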
In short: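 MRC-5 fibroblasts, 1500/well; 16 h cpd, 37 °C; Caspase-Glo 3/7, 1 h RT; lumi read. Norm: DMSO = 0%, 10 uM staurosporine = 100%. Hill-fit AC50 from qHTS conc-response.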

[5] = Cellular Toxicity (caspase-3) Mesangial (AID 660);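 also: combined caspase 3 and 7 activity read by Caspase-Glo luminescence; cells exposed to compound for 16 h before the caspase read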
In short: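 Luminescent Caspase-Glo 3/7 readout (aminoluciferin substrate cleavage, 20 min RT) after 16 h compound exposure at 37 °C of normal human mesangial cells. Signal increase normalized between DMSO basal and 100 uM tamoxifen; Hill-equation AC50.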

[6] = Cellular Toxicity (caspase-3) Hek293 (AID 664);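 also: cells exposed to compound for 16 h at 37 °C before readout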
In short: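 Luminescent Caspase-Glo 3/7 readout (aminoluciferin release) in HEK293 cells after 16 h compound treatment, 37 °C. Normalization: DMSO = basal, 100 uM tamoxifen = 100% stimulation. Concentration-response fitted with standard Hill equation for AC50.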

[7] = Cell Viability - LYMP2-009 (AID 968); also: potency is read from the fitted curve at half-maximal effect; nearly all actives have a fitted effect of over 55% in size
[8] = Cell Viability - LYMP2-013 (AID 970); also: potency is read from the fitted curve at half-maximal effect; nearly all actives have a fitted effect of over 55% in size
In short: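 CellTiter-Glo luminescence (cellular ATP) read after 30 min at RT. Cells: human lymphoblastoid line, 2500/well, 24 hr compound exposure at 37 C. Tetraoctylammonium bromide positive control; AC50 via standard Hill fit of qHTS titrations.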

[9] = Cell Viability - LYMP2-015 (AID 971); also: potency is read from the fitted curve at half-maximal effect; nearly all actives have a fitted effect of over 55% in size
In short: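 qHTS cytotoxicity: 2500 cells/well, 5 hr 37 C, compound 24 hr 37 C, CellTiter-Glo 30 min RT, luminescence. Loss of ATP = toxicity; AC50 via standard Hill fit.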

[10] = Cell Viability - LYMP2-006 (AID 978); also: potency is read from the fitted curve at half-maximal effect; nearly all actives have a fitted effect of over 60% in size
In short: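 Potency values are Hill-fit AC50s for decreases in intracellular ATP (CellTiter-Glo luminescence). LYMP2-006 lymphoblastoid cells, 2500 per well, were exposed to compound in complete culture medium for 24 hr at 37 C.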

[11] = Cell Viability - LYMP2-007 (AID 979);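 also: potency is read from the fitted curve at half-maximal effect; cells exposed to compound for 24 h before reading; nearly all actives have a fitted effect of over 60% in size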
In short: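 qHTS cytotoxicity: 2500 cells/well, 5 hr 37 C settle, compound 24 hr 37 C, CellTiter-Glo 30 min RT, luminescence. Decrease in ATP = toxicity. AC50 by standard Hill equation; tetraoctylammonium bromide positive control.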

[12] = Cell Viability - HepG2 (AID 433; calls by dose curve;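 also: potency is read from the fitted curve at half-maximal effect; cells exposed to compound for 40 hours; potency for ATP loss meaning cytotoxicity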); details: qHTS
In short: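 Cytotoxicity read as ATP loss (CellTiter-Glo luminescence) after 40 hr compound exposure of HepG2, 1500 cells/well, 37 °C. AC50 by Hill equation; 0% set by DMSO, 100% inhibition by 100 uM tamoxifen.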

[13] = Cell Viability - HUV-EC-C (AID 542);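 also: potency is read from the fitted curve at half-maximal effect; cells exposed to compound for 40 hours; nearly all actives have a fitted effect of over 35% in size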
In short: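 Luminescent ATP read-out (CellTiter-Glo, 20 min room temperature) after 40 hr compound treatment of HUV-EC-C cells at 37 °C. Concentration-response data fitted with the standard Hill equation to give AC50; tamoxifen and doxorubicin served as positive controls.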

[14] = Cell Viability - Mesenchymal (AID 546);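 also: cells exposed to compound for 40 hours before reading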
In short: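 Human renal mesenchymal cells (glomerulus-derived), 1000 cells/well, 5 hr 37 °C pre-incubation; compound 40 hr, 37 °C; CellTiter-Glo, 20 min RT; luminescence; AC50 via Hill equation.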

[15] = Cell Viability - LYMP2-004 (AID 966);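 also: plate controls were DMSO only for no effect and tetraoctylammonium bromide control for full effect; nearly all actives have a fitted effect of over 65% in size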
In short: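 Luminescent ATP read-out (CellTiter-Glo, 30 min RT) after 24 hr compound exposure at 37 C; 2500 lymphoblastoid cells/well, complete medium. Decrease in ATP = cytotoxicity; AC50 from standard Hill model.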

[16] = Cell Viability - LYMP1-002 - Assay at 40 hr (AID 994);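 also: 0% = DMSO only and full inhibition = 92 µM tetraoctylammonium bromide; nearly all actives have a fitted effect of over 60% in size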
In short: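 qHTS cytotoxicity; 2500 cells/well, 5 hr 37 C settle, compound 40 hr 37 C. CellTiter-Glo, 30 min RT, luminescence (ATP). Concentration-response, Hill fit → AC50. Pos. ctrl tetraoctylammonium bromide.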

[17] = molecular target: Tumor necrosis factor (Homo sapiens) (UniProt P01375); experiment: qHTS assay to identify small molecules that stimulate Tumor Necrosis Factor-alpha (TNF-alpha) secretion (AID 651757; active = well fitted curve in the direction sought with a large enough effect in the signal ratio; the % refers to the signal ratio; also: 0% is about no effect)
In short: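 THP-1 cells, 3000/well; compound 17 hrs, 37 C; add cryptate/XL665 anti-TNF-alpha antibody pair; 3 hr RT; TR-FRET (HTRF) read of secreted TNF-alpha. Quantitative HTS format.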

[18] = qHTS assay to identify small molecules that stimulate interleukin-8 (IL-8) secretion (AID 651758; active = well fitted activation curve with a large enough effect in the signal ratio; the % refers to the signal ratio; also: 0% is about no effect)
In short: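 Compounds are added to THP-1 cells (2000 per well) and left 16 hrs at 37 C. A labeled anti-IL-8 antibody pair is then added, and IL-8 secretion is measured by time-resolved FRET after 1-3 hrs at room temperature.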

[19] = molecular target: ATPase family AAA domain-containing protein 5 (Homo sapiens) (UniProt Q96QE3); experiment: HTS assay for small molecules that inhibit ELG1-dependent DNA repair in human embryonic kidney (HEK293T) cells expressing luciferase-tagged ELG1: Hit Confirmation (AID 624248); details: HEK293T ELG1-luciferase levels, luminescence; cells co-treated with 5-fluorouridine; also: potency is read from the fitted curve at half-maximal effect; nearly all actives have a fitted effect of over 55% in size
In short: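 HEK293T cells expressing luciferase-tagged ELG1 treated with 5-fluorouridine plus compound for 16 h at 37 C; luciferase activity then measured with ONE-Glo after 30 min at room temperature.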

[20] = molecular target: ATPase family AAA domain-containing protein 5 (Homo sapiens) (UniProt Q96QE3); experiment: qHTS screen for small molecules that inhibit ELG1-dependent DNA repair in human embryonic kidney (HEK293T) cells expressing luciferase-tagged ELG1: Hit Confirmation using MMS Stimulated ELG1 (AID 624249); details: HEK293T luciferase-tagged ELG1 level; also: potency is read from the fitted curve at half-maximal effect; nearly all actives have a fitted effect of over 60% in size
In short: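 Luminescence from luciferase-tagged ELG1 measured 16 h after pin-tool compound transfer into HEK293T cells stimulated with 10 µM MMS (final). Compounds lowering luciferase signal counted as inhibitors of ELG1 response.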

Chain of ATPase family AAA domain-containing protein 5 (Homo sapiens) (Q96QE3 whole entry, looked up, the tested form may be a part): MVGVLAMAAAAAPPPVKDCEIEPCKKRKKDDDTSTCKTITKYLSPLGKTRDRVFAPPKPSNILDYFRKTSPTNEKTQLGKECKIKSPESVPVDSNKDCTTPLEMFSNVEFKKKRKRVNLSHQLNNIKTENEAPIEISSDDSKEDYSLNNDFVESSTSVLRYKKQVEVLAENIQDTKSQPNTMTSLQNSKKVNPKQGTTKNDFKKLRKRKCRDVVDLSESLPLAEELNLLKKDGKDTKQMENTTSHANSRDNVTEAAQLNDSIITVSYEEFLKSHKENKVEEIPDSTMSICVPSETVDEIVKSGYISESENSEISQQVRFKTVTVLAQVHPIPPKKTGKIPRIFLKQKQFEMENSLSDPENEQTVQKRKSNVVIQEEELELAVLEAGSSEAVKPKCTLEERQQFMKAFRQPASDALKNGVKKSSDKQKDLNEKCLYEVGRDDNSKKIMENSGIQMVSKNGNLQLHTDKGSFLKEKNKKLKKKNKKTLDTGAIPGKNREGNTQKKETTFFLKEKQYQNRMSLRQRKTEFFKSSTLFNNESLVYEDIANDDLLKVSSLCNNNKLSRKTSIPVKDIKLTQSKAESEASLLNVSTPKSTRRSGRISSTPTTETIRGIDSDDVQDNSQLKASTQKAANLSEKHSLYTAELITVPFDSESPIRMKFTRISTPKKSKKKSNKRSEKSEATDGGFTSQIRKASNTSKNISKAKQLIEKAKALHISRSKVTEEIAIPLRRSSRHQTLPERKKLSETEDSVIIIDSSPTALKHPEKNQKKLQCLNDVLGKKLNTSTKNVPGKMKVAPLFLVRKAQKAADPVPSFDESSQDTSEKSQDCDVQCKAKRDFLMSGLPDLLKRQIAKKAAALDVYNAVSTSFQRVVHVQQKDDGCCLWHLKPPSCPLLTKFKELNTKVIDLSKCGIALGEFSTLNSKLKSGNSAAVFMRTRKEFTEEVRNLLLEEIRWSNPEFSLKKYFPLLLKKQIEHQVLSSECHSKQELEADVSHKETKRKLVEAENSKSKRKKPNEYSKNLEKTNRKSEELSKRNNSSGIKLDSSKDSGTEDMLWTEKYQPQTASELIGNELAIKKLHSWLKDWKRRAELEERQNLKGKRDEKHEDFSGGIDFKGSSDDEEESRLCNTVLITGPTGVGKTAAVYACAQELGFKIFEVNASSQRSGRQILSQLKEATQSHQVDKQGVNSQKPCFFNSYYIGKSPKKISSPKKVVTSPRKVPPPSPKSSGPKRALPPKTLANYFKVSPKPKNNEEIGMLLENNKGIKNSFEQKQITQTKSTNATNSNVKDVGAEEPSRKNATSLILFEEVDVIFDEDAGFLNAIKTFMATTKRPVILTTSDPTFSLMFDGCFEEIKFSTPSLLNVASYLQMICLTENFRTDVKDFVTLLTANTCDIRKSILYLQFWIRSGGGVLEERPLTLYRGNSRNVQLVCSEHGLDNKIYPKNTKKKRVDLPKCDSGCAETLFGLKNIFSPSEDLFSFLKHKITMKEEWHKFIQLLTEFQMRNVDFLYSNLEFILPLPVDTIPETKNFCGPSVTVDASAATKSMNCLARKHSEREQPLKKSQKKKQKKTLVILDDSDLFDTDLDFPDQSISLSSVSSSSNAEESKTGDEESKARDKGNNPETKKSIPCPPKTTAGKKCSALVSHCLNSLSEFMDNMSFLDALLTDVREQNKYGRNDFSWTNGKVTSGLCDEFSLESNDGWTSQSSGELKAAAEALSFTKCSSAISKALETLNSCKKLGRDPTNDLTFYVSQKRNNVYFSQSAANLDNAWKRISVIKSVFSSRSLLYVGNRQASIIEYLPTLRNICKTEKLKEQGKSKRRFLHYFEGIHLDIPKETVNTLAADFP
Chain of Tumor necrosis factor (Homo sapiens) (P01375 whole entry, looked up): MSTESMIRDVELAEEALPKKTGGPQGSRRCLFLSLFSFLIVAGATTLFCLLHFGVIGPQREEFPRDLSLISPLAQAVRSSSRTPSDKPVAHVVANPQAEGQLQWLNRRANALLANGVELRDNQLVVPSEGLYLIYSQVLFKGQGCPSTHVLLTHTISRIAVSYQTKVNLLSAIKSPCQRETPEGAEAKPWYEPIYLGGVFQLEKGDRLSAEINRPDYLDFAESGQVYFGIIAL

O=C1C(Cl)=C(Cl)C(=O)C(Cl)=C1Cl
active: Potency [7] 20 µM | Potency [8] 31.6 µM | Potency [9] 39.8 µM | Potency [10] 31.6 µM | Potency [11] 15.8 µM
inactive: caspase-3 activation [1] -9.68% | outcome [2] | outcome [3] | outcome [4] | outcome [5] | outcome [6]

CCCCCCCCCc1ccc(O)cc1
inactive: Potency [12] > 92 µM | outcome [14] | Potency [15] | Potency [16] | outcome [17] | Potency [18]
active: Potency [13] 31.6 µM

C[C@@]12CC[C@H]3[C@@H](CC[C@]4(O)C[C@H](O)CC[C@@]34C=O)[C@]1(O)CC[C@@H]2C1=CC(=O)OC1
active: Potency [19] 1.07 µM | Potency [20] 0.756 µM

— PubChem BioAssay (NCATS)
